Assay results reported in publication PMC5540273 (PLoS ONE, 2017).

The compounds below were run on CSF1R. Settings: concentration: 1 μM, replicates: in singlicate; n = 1.
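Note: KINOMEscan kinase panel screen.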

SMILES	%Inh [%]
CN(C)S(=O)(=O)c1cc(-c2ccc3nccc(-c4cccc(S(N)(=O)=O)c4)c3c2)cnc1N [GSK1669921]	7
CCS(=O)(=O)c1ccc(OC)c(Nc2nccc(-c3c(-c4cccc(NC(=O)c5c(F)cccc5F)c4)nn4ncccc34)n2)c1 [GSK326180]	24
COc1cc(Nc2nccc(N3CCC(NC(=O)c4cc5ccccc5s4)C3)n2)cc(OC)c1OC (centres unmarked) [GSK1379760]	18
Cc1ccc(F)c(C(=O)Nc2cccc(-c3nn4ccccc4c3-c3ccnc(Nc4cccc(F)c4)n3)c2)c1F [GSK361061]	98.8
Clc1ccc(-c2nn3ncccc3c2-c2ccnc(Nc3ccc4c(c3)OCCO4)n2)cc1 [GW829116]	87
CCCCc1nn2ncccc2c1-c1ccnc(Nc2ccc(N3CCN(C)CC3)cc2)n1 [GW684941]	99.9
CCn1c(-c2nonc2N)nc2c(C#CC(C)(C)O)ncc(OCCCCN)c21.O=C(O)C(F)(F)F.O=C(O)C(F)(F)F [GSK507274]	21
O=C(NC1CCN(c2ccnc(Nc3ccc(F)cc3)n2)C1)c1cc2ccccc2s1 (centres unmarked) [GSK1379716]	2
COc1cc2c(cc1OCCN1CCNCC1)ncc1c3ccc(C#N)cc3[nH]c21	51
COc1cc(Nc2nccc(N3CCC(NC(=O)Nc4cccc(C(C)=O)c4)C3)n2)cc(OC)c1OC (centres unmarked) [GSK1379753]	31
O=C(Nc1cccc(-c2nn3ccccc3c2-c2ccnc(Nc3cccc(C(F)(F)F)c3)n2)c1)c1c(F)cccc1F [GSK292658]	89
